Holding throughout (experiment): NCI-60 one-dose screen, 48 h (100 = growth as untreated, 0 = no growth, -100 = all killed)
What all share (conditions): 10 µM unless noted

For assay [1], the system named is SK-MEL-2 melanoma.
Assay [2] concerns EKVX NSCLC.
Assay [3] relates to SN12C renal.
Assay [4] relates to UO-31 renal.
The test system of assay [5] is TK-10 renal.
Assay [6] concerns ACHN renal.
Assay [7] concerns A498 renal.
The test system of assay [8] is CCRF-CEM leukemia.
Assay [9] concerns MOLT-4 leukemia.
Assay [10] concerns SR leukemia.
Assay [11] relates to RPMI-8226 leukemia.
The test system of assay [12] is OVCAR-8 ovarian.
For assay [13], the system named is OVCAR-5 ovarian.
The subject of assay [14] is OVCAR-4 ovarian.
For assay [15], the system named is SK-OV-3 ovarian.
Assay [16] deals with IGROV1 ovarian.
For assay [17], the system named is HS 578T breast.
Assay [18] has as its system NCI/ADR-RES ovarian.
The subject of assay [19] is OVCAR-3 ovarian.

The panel holds about 83,000 compounds, 20% with a hit somewhere; the sample as a whole holds those more often.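 In brief: 96-well plates, 48 h treatment, single concentration, percent growth endpoint.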 Unmarked numbers belong to inactive results. Activity calls are given as the source filed them. Rule for the calls: active = growth percent below 10; inactive = the rest.

As for `O=C1/C(=C2\SC(=S)N(C3CC3)C2=O)SC(=S)N1C1CC1`, the growth in assay [1] was 102%; in assay [2] it was 95.9%; in [3], 92.5%; in [4] it was 77.4%; in assay [5] it was 108%; in assay [6] it was 97%. Further, the growth is 106% in [7]; 105% in assay [8]; 103% in [9]; 105% in [10]; 102% in assay [11]; 103% in [12]. Further, the growth in assay [13] was 98.5%; in assay [14] it was 97.2%; in assay [15], 109%; in assay [16], 95.5%; in assay [17] it was 97.4%; in assay [18] it was 102%.
Take `COc1ccc(C(=O)Cn2c(C(=O)c3ccc(Cl)cc3)nc3ccccc32)cc1`: the growth is 73.4% in [1]; 90.9% in assay [2]; 65.1% in assay [3]; 54.7% in assay [4]; 99.6% in [5]; 65.5% in assay [6]. For the same compound, the growth is 77.9% in [7]; 39.2% in [8]; 48.5% in [9]; 26.9% in [10]; 13% in [11]; 69.9% in assay [12]. The growth in [13] is 90.4%; in [14] it was 62.4%; in [15], 98.8%; in [16], 39.7%; in assay [19] it was 52%; in [17], 47.2%. For the same compound, the growth in assay [18] was 35.9%.
Regarding `CN1CCN(Cc2ccc(NC(=O)c3cncc(C#Cc4cnc5ccc(Cl)nn45)c3)cc2C(F)(F)F)CC1`, the growth in assay [1] is -46.1% (active); in [2], -22% (active); in assay [3], 0.38% (active); in [4], -11.5% (active); in assay [5], 5.85% (active); in assay [6], 1.09% (active). Besides, the growth in [7] was -8.2% (active); in assay [8], 2.17% (active); in assay [9], 3.14% (active); in [10], -2.72% (active); in [11], -25.6% (active); in assay [12], 8.97% (active). Also, the growth in [13] is -4.08% (active); in assay [14], -4.08% (active); in assay [15], 12.3%; in assay [16], 1.12% (active); in assay [19], -5.42% (active); in assay [17], -14.6% (active). In addition, in assay [18], the growth is 2.61% (active).
On to `O=C(/C=C/C12c3ccccc3C(c3ccccc31)C1C(=O)NC(=O)C12)c1ccc(Br)cc1` (centres undefined), for which the growth is 52.2% in [1]; 60.2% in assay [2]; 46.2% in [3]; 41.4% in assay [4]; 61.2% in [5]; 66.2% in assay [6]. Further, the growth in assay [7] was 60.2%; in [8], -3.91% (active); in assay [9], 3.02% (active); in [10], 14.4%; in assay [11] it was -10.7% (active); in assay [12], 19.6%. The growth is 59.6% in [13]; 63.9% in assay [14]; 72.5% in [15]; 48% in [16]; 13% in assay [19]; 45.2% in assay [17]. In addition, the growth in assay [18] was 45.1%.
Turning to `CC(C)N1C(=O)/C(=c2\sc3n(c2=O)C2C(NN=3)N(C)C(=O)N2C)c2ccccc21` (centres undefined), the growth was 73.5% in assay [1]; 88.8% in assay [2]; 81.7% in assay [3]; 52.7% in assay [4]; 94.5% in assay [5]; 59.2% in [6]. In addition, the growth in assay [7] is 23.8%; in [8], 69.8%; in assay [9], 71.5%; in [10], 23.3%; in assay [11], 94.5%; in [12], 79.6%. In addition, the growth in assay [13] was 84.6%; in assay [14], 85%; in [15], 76.3%; in assay [16] it was 53.2%; in assay [19], 20.7%; in [17], 41.7%. Also, in [18], the growth was 51.5%.
As to `CCOc1cccc(/C=N/NC(=O)c2cccc(Nc3ccnc(C(F)(F)F)c3)c2)c1O`, the growth is 58.7% in assay [1]; 21.3% in [2]; 33.2% in assay [3]; 17.3% in assay [4]; 49.5% in [5]; 24.4% in assay [6]. The growth was 61.5% in assay [7]; 6.39% (active) in assay [8]; 41.4% in assay [10]; 27.3% in assay [11]; 24.4% in assay [12]; 40.9% in assay [13]. For the same compound, the growth in [14] was 39.1%; in [15] it was 30.2%; in assay [16], 24.2%; in [19], 43.2%; in assay [17], 43.7%; in assay [18] it was 37.6%.
In the case of `NNCCc1ccc(NC(=O)CCCc2ccc(C(=O)Nc3ccccc3N)cc2)cc1`, the growth in assay [1] was 42.6%; in assay [2], 81.7%; in [3] it was 80.1%; in assay [4], 69.5%; in assay [5], 32.5%; in assay [6], 89.2%. Further, the growth in assay [7] was 60.9%; in [8], 0.638% (active); in assay [9] it was 27.9%; in assay [11], 41.8%; in assay [12], 45.6%; in [13], 74%. The growth in [14] was 70.1%; in assay [15], 79.3%; in assay [16], 86.8%; in assay [19], 75%; in assay [17] it was 77.8%; in assay [18], 85%.
For the compound `CNC1=C([N+](=O)[O-])C(c2ccc(OC)cc2)C(C#N)=C(c2cccs2)O1` (centres undefined), the growth is 119% in [1]; 104% in assay [2]; 105% in assay [3]; 80.6% in [4]; 124% in assay [5]; 109% in assay [6]. For the same compound, the growth in [7] was 117%; in assay [8], 108%; in assay [9] it was 101%; in assay [10] it was 112%; in assay [11], 111%; in assay [12] it was 103%. Moreover, the growth in [13] is 108%; in [14], 100%; in assay [15], 110%; in assay [16], 108%; in [19] it was 99.4%; in assay [17], 106%. In addition, the growth in assay [18] is 107%.

For the origin of these results see PubChem BioAssay (NCI).
